Measurements from PubChem BioAssay (NCI).
This is part of a sample that, as a whole, favours compounds with a hit. Of some 79,000 tested, about 15% had one in any assay. The source made the active and inactive calls. No stated cut-off is given here; in the data, active means growth inhibition above about 70%; inactive means the rest.

Test: NCI Yeast Anticancer Drug Screen. Data for the mlh1 rad18 strain (AID 175)
Conditions: S. cerevisiae mlh1 rad18 strain growth inhibition; at 50.0 µM; hits give high values
How it was run: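 In this whole-cell yeast screen, a strain with altered DNA damage repair is challenged with compound, and its growth is measured against matched vehicle-treated controls.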

| Structure (SMILES) | growth inhibition |
| --- | --- |
| CC1(C(Cl)Cl)C=CC(=O)c2ccccc21 (stereo not drawn) | 4.9% (inactive) |
| NC(C(F)(F)F)(C(F)(F)F)P(=O)(Cc1ccccc1)Cc1ccccc1 | 7.85% (inactive) |
| COC1CCC(C(C)(C)C)CC1 (stereo not drawn) | -21.7% (inactive) |
| O=C(NCCc1c(-c2ccccc2)[nH]c2ccccc12)C1CCCCC1 | -2.3% (inactive) |
| CCCCC1CCC2CCCCC2C1 (stereo not drawn) | 8% (inactive) |
| Cc1cc(=O)n2[nH]nnc2n1 | 14.2% (inactive) |
| COC(=O)CNC(=O)C(Cc1ccccc1)NC(=O)OCc1ccccc1 (stereo not drawn) | -3.3% (inactive) |
| C=CCSc1ccc(Cl)cc1[N+](=O)[O-] | 0.3% (inactive) |
| N#CC1(OC2OC(CO)C(O)C(O)C2O)C=CCC1 (stereo not drawn) | -3.05% (inactive) |
| Brc1cc2ccccc2nc1-c1ccccc1 | 10.1% (inactive) |
| CN(C)NC(=O)Nc1cccc2ccccc12 | -20.4% (inactive) |
| COC(=O)C(CC(=O)Nc1ccc(Cl)c(Cl)c1)C(=O)C(=O)NC1C2CC3CC(C2)CC1C3 (stereo not drawn) | -9.05% (inactive) |
| CCOC(=O)C1C(C)C2(C#N)C(=N)OC1(C)C2(C#N)C#N (stereo not drawn) | -12.9% (inactive) |
| S=c1sc2c(Cl)nc(Cl)nc2n1-c1ccccc1 | -11.2% (inactive) |
| COc1ccc(C=Nc2ccc(O)cc2)cc1 | -13.9% (inactive) |
| COc1cc(C(O)CCBr)c(OC)cc1C (stereo not drawn) | 19.9% (inactive) |
| COc1ccc(/C=N/N=C/c2ccc(OC)cc2)cc1 | 17.8% (inactive) |
| CCCCCCCCOC(=O)c1cc([N+](=O)[O-])c(Sc2ncnc3nc[nH]c23)c([N+](=O)[O-])c1 | 24.2% (inactive) |
